15 targets from the supplement of paper PMC10849652 can be followed below.

The full data set covers some 7,900 targets. This sample favours those with a hit. About 0.6% of all pairs of compound and target were hits. A number with no mark means an inactive call.

What all share (experiment): log2 fold change, soluble protein after heating vs DMSO (PISA); higher = thermal stabilisation; K562 cells, 10 uM, 30 min; active = over 0.2 and 3.5 SD of the protein, either way, in both replicates (recomputed)
Compound in experiment [1]: Cc1ccc(NC(=O)c2ccc(CN3CC[C@H](N(C)C)C3)c(C(F)(F)F)c2)cc1Nc1nccc(-c2cncnc2)n1 [bafetinib]
A digest of the protocol:
(§1)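 K562 cells at 2×10^6 cells/mL were given 10 μM compound for 30 min. Aliquots then went through 3 min of heating across 48°C-58°C, were pooled, and were extracted in PBS with 0.5% NP-40 at 4°C, and the supernatant after 21,000xg for 90 min was quantified by TMTpro 16plex LC-MS/MS with channel sums equalised. Thermal stability relative to control samples, from duplicates, is given as log2 fold change.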

Compound in experiment [2]: Cc1cccc(CC(=O)N2CCc3c2ccc(-c2cn(C)c4ncnc(N)c24)c3F)n1
Summed up: as §1

Compound in experiment [3]: Cc1cn(-c2cc(NC(=O)c3ccc(C)c(Nc4nccc(-c5cccnc5)n4)c3)cc(C(F)(F)F)c2)cn1 [nilotinib]
Summed up: as §1

Compound in experiment [4]: Cc1nc(Nc2n[nH]c3c2CN(C(=O)N[C@H](CN(C)C)c2ccccc2)C3(C)C)c2sccc2n1
Summed up: as §1

Compound in experiment [5]: Cc1nc(Nc2ncc(C(=O)Nc3c(C)cccc3Cl)s2)cc(N2CCN(CCO)CC2)n1 [dasatinib]
A digest of the protocol:
as §1

Compound in experiment [6]: Cc1ncc(-c2ccnc(Nc3ccc(S(C)(=O)=O)cc3)n2)n1C(C)C
Summed up:
as §1

Compound in experiment [7]: Cn1cc(-c2ccc3c(c2)CCN3C(=O)Cc2cccc(C(F)(F)F)c2)c2c(N)ncnc21
Summed up:
as §1

Compound in experiment [8]: Cn1cc(-c2ccc3nnc(C(F)(F)c4ccc5ncccc5c4)n3n2)cn1
A digest of the protocol:
as §1

Compound in experiment [9]: Cn1cncc1[C@@](N)(c1ccc(Cl)cc1)c1ccc2c(c1)c(-c1cccc(Cl)c1)cc(=O)n2C [tipifarnib]
Summed up: as §1

Compound in experiment [10]: FC(F)(F)c1ccc(/C=C/c2nc(COc3ccc(CCCCn4ccnn4)cc3)co2)cc1 [mubritinib]
A digest of the protocol:
as §1

UniProt P36969, sequence (P36969 whole entry, looked up): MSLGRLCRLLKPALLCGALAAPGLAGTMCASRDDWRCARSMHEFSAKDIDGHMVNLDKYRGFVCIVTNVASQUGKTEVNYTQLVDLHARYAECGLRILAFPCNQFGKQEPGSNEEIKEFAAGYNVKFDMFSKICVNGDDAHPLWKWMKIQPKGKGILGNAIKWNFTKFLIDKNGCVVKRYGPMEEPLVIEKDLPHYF
UniProt P15586, sequence (P15586 whole entry, looked up): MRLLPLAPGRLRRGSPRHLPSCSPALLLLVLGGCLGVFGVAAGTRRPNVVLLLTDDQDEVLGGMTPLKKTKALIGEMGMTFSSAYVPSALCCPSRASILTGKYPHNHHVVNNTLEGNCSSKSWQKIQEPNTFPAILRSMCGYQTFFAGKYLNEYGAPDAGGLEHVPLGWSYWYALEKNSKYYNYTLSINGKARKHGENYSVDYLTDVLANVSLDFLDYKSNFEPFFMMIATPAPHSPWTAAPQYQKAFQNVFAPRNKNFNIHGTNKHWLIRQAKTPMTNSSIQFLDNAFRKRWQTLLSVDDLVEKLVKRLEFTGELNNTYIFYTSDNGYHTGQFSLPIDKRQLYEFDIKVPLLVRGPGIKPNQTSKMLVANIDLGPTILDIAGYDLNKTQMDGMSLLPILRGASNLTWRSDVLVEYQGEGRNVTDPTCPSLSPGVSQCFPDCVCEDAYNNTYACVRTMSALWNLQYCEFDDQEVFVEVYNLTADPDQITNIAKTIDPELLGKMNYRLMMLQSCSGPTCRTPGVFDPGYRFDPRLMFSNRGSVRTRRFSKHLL
UniProt Q9Y3D6, sequence (Q9Y3D6 whole entry, looked up): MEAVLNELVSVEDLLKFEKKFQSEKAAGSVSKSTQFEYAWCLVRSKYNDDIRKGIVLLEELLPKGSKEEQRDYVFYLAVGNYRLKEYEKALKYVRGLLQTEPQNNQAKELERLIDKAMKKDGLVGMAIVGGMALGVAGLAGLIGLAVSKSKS
UniProt Q8NCW6, sequence (Q8NCW6 whole entry, looked up): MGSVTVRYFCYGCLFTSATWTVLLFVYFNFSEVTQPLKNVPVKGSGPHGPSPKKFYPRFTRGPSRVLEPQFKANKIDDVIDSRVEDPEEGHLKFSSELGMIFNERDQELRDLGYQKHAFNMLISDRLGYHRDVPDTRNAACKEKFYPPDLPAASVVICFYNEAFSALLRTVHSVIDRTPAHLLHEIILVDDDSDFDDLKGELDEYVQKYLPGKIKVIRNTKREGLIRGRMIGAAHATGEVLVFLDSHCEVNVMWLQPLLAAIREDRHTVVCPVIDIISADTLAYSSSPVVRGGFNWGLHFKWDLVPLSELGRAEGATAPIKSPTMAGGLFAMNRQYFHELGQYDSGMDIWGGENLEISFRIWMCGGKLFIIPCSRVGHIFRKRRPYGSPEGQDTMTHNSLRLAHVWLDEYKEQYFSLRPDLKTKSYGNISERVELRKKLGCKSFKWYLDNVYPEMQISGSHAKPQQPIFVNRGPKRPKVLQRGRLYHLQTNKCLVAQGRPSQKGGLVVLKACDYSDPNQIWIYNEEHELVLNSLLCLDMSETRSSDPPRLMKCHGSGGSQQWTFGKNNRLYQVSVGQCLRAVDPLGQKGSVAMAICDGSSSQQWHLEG
UniProt P08236, sequence (P08236 whole entry, looked up): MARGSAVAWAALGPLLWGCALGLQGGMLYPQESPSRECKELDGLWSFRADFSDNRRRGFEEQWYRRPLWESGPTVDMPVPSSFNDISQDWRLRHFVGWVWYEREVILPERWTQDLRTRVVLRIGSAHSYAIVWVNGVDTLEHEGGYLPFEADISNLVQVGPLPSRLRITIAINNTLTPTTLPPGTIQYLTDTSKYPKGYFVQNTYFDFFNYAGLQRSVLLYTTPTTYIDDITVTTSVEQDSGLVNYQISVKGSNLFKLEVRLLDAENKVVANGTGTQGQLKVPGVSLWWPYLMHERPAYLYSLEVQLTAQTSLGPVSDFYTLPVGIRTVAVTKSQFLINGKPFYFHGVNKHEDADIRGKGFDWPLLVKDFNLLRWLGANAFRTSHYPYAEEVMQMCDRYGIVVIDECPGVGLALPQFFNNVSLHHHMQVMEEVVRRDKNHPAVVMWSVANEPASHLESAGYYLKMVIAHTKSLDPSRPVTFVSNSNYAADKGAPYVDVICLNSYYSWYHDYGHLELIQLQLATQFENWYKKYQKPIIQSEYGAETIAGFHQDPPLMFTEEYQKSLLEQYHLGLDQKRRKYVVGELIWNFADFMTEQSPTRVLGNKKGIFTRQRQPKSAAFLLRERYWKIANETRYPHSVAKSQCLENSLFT
UniProt P69905, sequence (P69905 whole entry, looked up): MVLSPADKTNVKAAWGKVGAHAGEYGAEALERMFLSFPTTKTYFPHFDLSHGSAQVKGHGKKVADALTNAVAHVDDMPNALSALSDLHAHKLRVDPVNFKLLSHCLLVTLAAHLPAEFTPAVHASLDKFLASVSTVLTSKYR
UniProt P52655, sequence (P52655 whole entry, looked up): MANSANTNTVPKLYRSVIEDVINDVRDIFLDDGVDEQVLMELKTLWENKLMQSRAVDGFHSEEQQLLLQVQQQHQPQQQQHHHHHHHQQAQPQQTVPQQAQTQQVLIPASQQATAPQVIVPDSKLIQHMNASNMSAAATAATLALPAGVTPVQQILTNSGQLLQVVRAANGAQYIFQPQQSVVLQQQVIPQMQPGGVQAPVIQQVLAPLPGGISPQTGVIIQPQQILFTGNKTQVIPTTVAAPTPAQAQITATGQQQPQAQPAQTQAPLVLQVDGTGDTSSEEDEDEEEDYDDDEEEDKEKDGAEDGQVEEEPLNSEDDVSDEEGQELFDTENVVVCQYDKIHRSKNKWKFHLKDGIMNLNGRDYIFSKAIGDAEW
UniProt Q9UJ14, sequence (Q9UJ14 whole entry, looked up): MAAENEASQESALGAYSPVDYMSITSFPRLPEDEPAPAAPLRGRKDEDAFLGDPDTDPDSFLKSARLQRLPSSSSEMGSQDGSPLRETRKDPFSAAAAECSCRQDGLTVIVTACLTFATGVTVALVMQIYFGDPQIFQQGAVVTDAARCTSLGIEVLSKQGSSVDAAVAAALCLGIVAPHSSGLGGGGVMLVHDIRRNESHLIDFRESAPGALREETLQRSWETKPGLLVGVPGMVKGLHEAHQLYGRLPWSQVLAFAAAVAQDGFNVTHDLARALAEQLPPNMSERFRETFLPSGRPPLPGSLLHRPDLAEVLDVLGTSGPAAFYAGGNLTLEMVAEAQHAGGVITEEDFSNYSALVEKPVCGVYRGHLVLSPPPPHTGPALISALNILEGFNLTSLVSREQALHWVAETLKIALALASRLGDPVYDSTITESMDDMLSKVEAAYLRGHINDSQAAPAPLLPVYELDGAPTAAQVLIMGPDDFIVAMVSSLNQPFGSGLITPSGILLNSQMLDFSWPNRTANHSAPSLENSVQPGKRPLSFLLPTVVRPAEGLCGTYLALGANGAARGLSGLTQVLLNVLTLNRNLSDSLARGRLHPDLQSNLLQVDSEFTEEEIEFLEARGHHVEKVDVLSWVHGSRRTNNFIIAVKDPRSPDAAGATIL
UniProt P49840, sequence (P49840 whole entry, looked up): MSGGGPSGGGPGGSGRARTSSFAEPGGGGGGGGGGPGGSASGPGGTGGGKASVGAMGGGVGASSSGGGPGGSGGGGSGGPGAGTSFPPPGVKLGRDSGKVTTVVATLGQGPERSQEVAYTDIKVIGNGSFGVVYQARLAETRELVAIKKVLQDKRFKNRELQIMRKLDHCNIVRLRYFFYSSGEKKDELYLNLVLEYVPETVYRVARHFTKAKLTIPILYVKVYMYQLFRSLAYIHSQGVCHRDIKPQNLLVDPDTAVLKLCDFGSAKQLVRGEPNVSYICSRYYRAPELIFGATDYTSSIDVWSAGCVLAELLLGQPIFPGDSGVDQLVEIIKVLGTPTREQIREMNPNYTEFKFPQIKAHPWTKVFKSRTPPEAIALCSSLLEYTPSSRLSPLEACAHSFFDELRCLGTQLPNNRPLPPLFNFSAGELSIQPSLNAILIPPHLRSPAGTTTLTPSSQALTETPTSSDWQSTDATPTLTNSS
UniProt P22570, sequence (P22570 whole entry, looked up): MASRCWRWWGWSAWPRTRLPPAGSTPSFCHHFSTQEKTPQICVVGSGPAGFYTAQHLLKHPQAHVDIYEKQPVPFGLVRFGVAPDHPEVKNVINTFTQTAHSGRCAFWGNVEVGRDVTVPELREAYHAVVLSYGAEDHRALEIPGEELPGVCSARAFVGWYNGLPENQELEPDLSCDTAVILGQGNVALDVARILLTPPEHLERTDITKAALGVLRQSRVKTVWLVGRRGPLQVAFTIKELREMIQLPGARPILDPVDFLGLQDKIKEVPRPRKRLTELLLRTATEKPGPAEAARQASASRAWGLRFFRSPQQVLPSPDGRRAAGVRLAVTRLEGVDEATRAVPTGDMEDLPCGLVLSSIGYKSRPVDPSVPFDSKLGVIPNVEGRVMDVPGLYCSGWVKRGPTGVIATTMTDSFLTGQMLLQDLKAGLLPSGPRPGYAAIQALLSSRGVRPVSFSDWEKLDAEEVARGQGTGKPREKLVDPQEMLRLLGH
UniProt P49841, sequence (P49841 whole entry, looked up): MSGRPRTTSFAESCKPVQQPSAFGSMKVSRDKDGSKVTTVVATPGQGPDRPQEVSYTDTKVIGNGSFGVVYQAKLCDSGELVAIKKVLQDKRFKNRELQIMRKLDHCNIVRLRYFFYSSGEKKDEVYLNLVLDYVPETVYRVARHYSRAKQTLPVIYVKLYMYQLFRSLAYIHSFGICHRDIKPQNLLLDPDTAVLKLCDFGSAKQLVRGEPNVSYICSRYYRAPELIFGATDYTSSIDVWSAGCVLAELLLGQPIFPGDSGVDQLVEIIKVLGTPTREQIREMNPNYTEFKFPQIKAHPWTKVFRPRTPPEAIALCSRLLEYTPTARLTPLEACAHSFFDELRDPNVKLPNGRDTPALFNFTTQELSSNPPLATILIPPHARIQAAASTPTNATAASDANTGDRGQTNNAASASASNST

FNTA (UniProt P49354): the log2 fold change in [1] is -0.024; in [2] it was -0.009; in [3], -0.002; in experiment [4], 0.104; in experiment [5] it was 0.165; in experiment [6], 0.019. The log2 fold change was 0.036 in [7], 0.091 in experiment [8], 0.429 (active) in [9] and 0.013 in experiment [10].

GGT7 (UniProt Q9UJ14): the log2 fold change is -0.081 in [1]; -0.038 in experiment [2]; 0.026 in [3]; 0.015 in experiment [4]; -0.02 in experiment [5]; -0.03 in experiment [6]. The log2 fold change in experiment [7] is 0.063; in experiment [8], 0.018; in experiment [9], 0.001; in experiment [10], 0.021.

For the target GPX4 (UniProt P36969), the log2 fold change in [1] is 0.003; in experiment [2], 0.023; in [3], 0.036; in [4] it was -0.031; in [5], 0.015; in [6], 0.019. For the same target, the log2 fold change was 0.05 in experiment [7], 0.003 in experiment [8], -0.046 in experiment [9] and 0.033 in experiment [10].

With GALNT11 (UniProt Q8NCW6), the log2 fold change is -0.055 in experiment [1]; -0.089 in experiment [2]; -0.047 in experiment [3]; -0.068 in experiment [4]; -0.022 in experiment [5]; 0.076 in [6]. Further, the log2 fold change was 0.069 in experiment [7], -0.031 in experiment [8], 0.102 in experiment [9] and 0.088 in experiment [10].

Turning to GNS (UniProt P15586), the log2 fold change was -0.156 in [1]; -0.002 in experiment [2]; 0.003 in experiment [3]; 0.037 in experiment [4]; 0.006 in [5]; -0.033 in experiment [6]. Further, the log2 fold change in experiment [7] is 0.008; in [8] it was -0.028; in experiment [9] it was 0.02; in experiment [10] it was -0.004.

HMGN2 (UniProt P05204): the log2 fold change in [1] was -0.013; in experiment [2], -0.189; in experiment [3], -0.025; in experiment [4], 0.022; in experiment [5], 0.053; in [6], 0. Also, the log2 fold change in [7] is -0.025; in [8] it was 0.04; in [9], 0.079; in experiment [10], 0.021.

GSK3A (UniProt P49840): the log2 fold change was -0.052 in [1]; -0.027 in experiment [2]; -0.01 in [3]; 0.308 (active) in experiment [4]; -0.024 in [5]; 0.383 (active) in experiment [6]. The log2 fold change in experiment [7] was -0.004; in experiment [8], 0.011; in [9], -0.033; in [10], 0.038.

As for HBA1 (UniProt P69905), the log2 fold change in experiment [1] was -0.013; in [2] it was 0.138; in experiment [3], 0.029; in experiment [4], 0.017; in [5], 0.044; in experiment [6], 0.01. For the same target, the log2 fold change in [7] is 0.156; in [8], 0.345 (active); in experiment [9], -0.084; in experiment [10], 0.024.

In the case of FDXR isoform 7 (UniProt P22570), the log2 fold change was -0.012 in experiment [1]; -0.162 in [2]; -0.031 in [3]; -0.015 in experiment [4]; -0.245 in experiment [5]; -0.042 in experiment [6]. The log2 fold change was -0.023 in [7], 0.038 in [8], -0.002 in experiment [9] and -0.643 (active) in experiment [10].

Consider FIS1 (UniProt Q9Y3D6), for which the log2 fold change in experiment [1] is -0.087; in experiment [2] it was -0.034; in [3], 0.041; in [4], -0.002; in [5], -0.044; in experiment [6], 0.007. Moreover, the log2 fold change was 0.111 in experiment [7], 0.07 in experiment [8], -0.024 in experiment [9] and 0.053 in [10].

As to GSK3B isoform 2 (UniProt P49841), the log2 fold change in experiment [1] is -0.003; in [2], 0.055; in [3] it was -0.04; in experiment [4], 0.094; in [5] it was -0.115; in [6], 0.124. Further, the log2 fold change was 0.055 in [7], -0.013 in experiment [8], -0.024 in experiment [9] and -0.008 in [10].

Regarding GUSB (UniProt P08236), the log2 fold change was 0.016 in experiment [1]; -0.013 in [2]; 0.218 in experiment [3]; -0.115 in [4]; 0.053 in experiment [5]; 0.117 in experiment [6]. In addition, the log2 fold change was -0.059 in [7], -0.007 in experiment [8], 0.16 in experiment [9] and -0.136 in [10].

As for HDAC2 (UniProt Q92769), the log2 fold change is 0.137 in experiment [1]; -0.046 in [2]; -0.01 in experiment [3]; 0.009 in [4]; 0.007 in experiment [5]; -0.002 in [6]. Moreover, the log2 fold change in [7] is -0.01; in experiment [8], -0.001; in [9], 0.027; in [10], 0.015.

Consider GTF2A1 (UniProt P52655), for which the log2 fold change is 0 in [1]; -0.047 in [2]; 0.111 in [3]; -0.047 in experiment [4]; 0.068 in [5]; -0.078 in experiment [6]. For the same target, the log2 fold change was 0.081 in experiment [7], 0.349 in experiment [8], 0.144 in [9] and -0.008 in experiment [10].

Consider GATD1 (UniProt Q8NB37), for which the log2 fold change in experiment [1] was 0.008; in experiment [2] it was -0.021; in experiment [3] it was 0.059; in [4], -0.016; in experiment [5] it was -0.011; in [6], 0.119. Also, the log2 fold change in [7] is 0.046; in [8] it was 0.015; in experiment [9], 0.029; in experiment [10], 0.035.
